Only some compounds are listed: those with a hit (about 3.7% of all), similar ones and a draw of the others.
Nrf2 ARE act – activators of Nrf2 (ARE) signaling. AREc32 ARE-luciferase reporter (MCF7-derived line), luminescence, 24 h. Potency, µM (highest dose often 46.1 µM), usual class: activators. 410,000 compounds, 0.31% hits; also: nearly all actives have a fitted effect of over 65% in size
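ARE-driven firefly luciferase activity in AREc32 cells measured after a 24 hr compound exposure at 37 deg C, using Steady-Glo reagent and a 30 min room-temperature hold.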
ELG1 DNA repair – inhibitors of ELG1-dependent DNA repair in HEK293T cells | HEK293T ELG1-luciferase reporter, luminescence, 16 h; DNA damage induced by 5-fluorouridine | Potency, µM (top dose mostly 46.1 µM), actives largely listed as inhibitors | 330,000 compounds, 2.3% hits; also: nearly all actives have a fitted effect of over 55% in size
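Step one: seed 2,000 cells per well. Step two: pin-transfer compound or DMSO alongside 5-fluorouridine. Step three: incubate 16 hr, 37 °C, 5% CO2. Step four: add ONE-Glo, wait 30 min, read luminescence.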
Nrf2 inh – blocks Nrf2 signaling. A549 ARE-Fluc reporter, luciferase luminescence, 18-24 h. Potency, µM (top dose mostly 46 µM), actives largely listed as inhibitors. 360,000 compounds, 2.1% hits; also: nearly all actives have a fitted effect of over 60% in size
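A549 ARE_Fluc cells, 5000/well, 5% FBS OPTI-MEM; compounds in dose-response, 18-24 h at 37 °C/5% CO2; CellTiter-Fluor viability read (Ex 405/Em 525), then BugLite luciferase luminescence = Nrf2 activity.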
A549 viability – A549 cytotoxicity, counter-screen for Nrf2 inhibitors | A549 ARE-Fluc cells, CellTiter-Fluor viability, 18-24 h | Potency, µM (titrated, usually from 46 µM), usual class: inhibitors | 390,000 compounds, 0.16% hits
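A549 ARE_Fluc cells in 5% FBS OPTI-MEM were exposed to compounds in concentration-response for 18-24 h at 37 deg C. Viability was read by CellTiter-Fluor fluorescence (Ex 405/Em 525) after 30 min, before the luciferase read.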
Numbers stand for hits; – = inactive; ? = inconclusive; · = no result given; ! = a repeat was not active. Calls follow the shape of the dose curve; as a rule, active = well fitted curve in the direction sought with a large enough effect; inconclusive = small, poorly fitted or top-dose-only effect, or another doubt; inactive = no such curve, though single readings can be large; an effect the other way counts as inactive or inconclusive.

SMILES	Nrf2 ARE act	ELG1 DNA repair	Nrf2 inh	A549 viability
Cc1ccc(NC(=O)COc2ccccc2)cc1S(=O)(=O)N1CCCCC1	–	·	·	·
CCN(CC)S(=O)(=O)c1ccc(N2CCOCC2)c(NC(=O)c2ccc(F)cc2)c1	–	?	–	–
COc1cc(C#Cc2c(-c3cncn3C)n(C)c3ccc(Br)cc23)cc(OC)c1	–	9.2µM	?	–
CC(Nc1c[nH]c(=O)[nH]c1=O)c1ccccc1 (configuration not stated)	–	–	–	–
O=C(CN1CCN(c2ccccn2)CC1)Nc1cccc(S(=O)(=O)N2CCCC2)c1	–	–	12µM	–
CCC1CCCCN1S(=O)(=O)c1ccc(C(=O)Nc2nnc(-c3ccccc3Cl)o2)cc1 (configuration not stated)	–	?	5.17µM	?
Cc1nn(C)cc1C(C)NC(=O)c1cc(COc2cccc3cnccc23)on1 (configuration not stated)	–	18.3µM	10.3µM	–
COc1ccc(CCc2nc(-c3ccc(-n4cccc4)cc3)no2)cc1	–	?	16.4µM	–
CC(C)Nc1nc(Nc2ccc(C#N)cc2)c2sccc2n1	–	·	·	·
CCOc1ccc(S(=O)(=O)N(CC)CC(=O)NCc2cccnc2)cc1C	–	–	–	–
Cc1cccc(C(=O)NCCc2nc3ccccc3n2Cc2ccc(Cl)cc2)c1	–	·	?	–
Cc1sc(NC(=O)c2cc(-c3ccccc3)nc3ccccc23)c(C(N)=O)c1C	–	5.8µM	–	–
Cc1ccccc1-c1noc(-c2ccccc2F)n1	8.9µM	?	·	–
Cc1ccc(Cl)cc1N1CCN(C(=O)C(C)n2ncn3cccc3c2=O)CC1 (configuration not stated)	–	–	18.4µM!	?
OC[C@@H]1CN(Cc2ccc(-c3ccccc3)cc2)C[C@H](n2cnc3c(N4CCOCC4)ncnc32)O1	–	·	·	·
Nc1nc(-c2ccccc2)c(N=Nc2cccc3ccccc23)s1	–	–	–	16µM
CC[C@]12c3[nH]c4cc(-c5ccco5)ccc4c3CCN1C(=O)[C@@H](CC(=O)NCCC1=CCCCC1)C[C@@H]2C(=O)N1CCN(C(=O)C2CC2)CC1	–	21µM	?	?
Cn1c(=O)c2cc(S(=O)(=O)NCCC(=O)N3CC=C(c4ccccc4)CC3)ccc2n(C)c1=O	–	?	14.6µM	–
COC(=O)CCn1[nH]c(=O)c2ccccc2c1=O	–	–	–	–
COC(=O)c1ccc(NC(=O)CCc2c(C)nc3c(c(C)nn3C(C)(C)C)c2C)cc1	–	·	?	–
CCOC(=O)c1ccc2c(c1)N(CC#N)C(=O)C(C)(C)O2	–	–	–	–
Cc1ccc(OC(=O)c2snnc2C)cc1C	–	·	–	–
CCCCn1c(NC(=O)c2ccccc2Cl)c(C#N)c2nc3ccccc3nc21	–	23µM	13µM	?
COc1ccccc1NC1=C(Cl)C(=O)N(c2ccccc2)C1=O	–	–	–	–
COc1ccc(OC)c(CCNC(=O)c2cnn(-c3ccccc3)c2C2CCN(C(=O)OC(C)(C)C)CC2)c1	–	·	?	–
SMILES	Nrf2 ARE act	ELG1 DNA repair	Nrf2 inh	A549 viability
CC(C)(C)NC(=O)C(c1ccc(-c2ccccc2)cc1)N(C[C@H]1CC[C@@H]([C@@H]2CC[C@H](CO)O2)O1)C(=O)c1ccc(-c2ccccc2)cc1 (some centres not stated)	–	23.1µM	?	?
O=C(NCC1CCCO1)/C(=C/c1cn(-c2ccccc2)nc1-c1cccnc1)NC(=O)c1ccccc1 (configuration not stated)	–	20.6µM	–	–
CCOc1cc(N2CCOCC2)c(OCC)cc1NC(=O)c1cccc(S(=O)(=O)N2CCOCC2)c1	–	16.4µM	–	–
Cc1cc([N+](=O)[O-])c2c(c1C)C1C=CCC1C(c1ccccn1)N2 (configuration not stated)	·	–	·	·
CCOC(=O)C1CCN(C(=O)CN2c3ccc(CC)cc3-c3ccccc3S2(=O)=O)CC1	–	·	–	–
COc1ccc(Cl)cc1NC(=O)CSc1nc(N2CCOCC2)nc(N2CCOCC2)n1	–	26µM	?	–
O=C(Nc1nc(-c2nc3ccccc3s2)cs1)c1ccc(S(=O)(=O)N2CCOCC2)cc1	–	?	–	–
O=S(=O)(c1ccccc1)N1CCN(c2nccc(-c3cccs3)n2)CC1	·	·	–	–
CC[N+](CC)=N/N=C1\C=CC[N+]([O-])=C1	–	·	·	·
CC(C)(C)OC(=O)N[C@@H](Cc1ccccc1)c1nnc(SCC(=O)c2ccc(Cl)cc2)o1	–	?	26µM	–
COc1cccc(Nc2nc(CN3CCOCC3)nc3sc4c(c23)CCCC4)c1	–	10µM	?	–
O=C(O)CNc1nc(-c2ccccc2)nc2c1oc1ccccc12	–	–	–	–

Screening results deposited in PubChem by National Center for Advancing Translational Sciences (NCATS).
